This note sets out measurements from PubChem BioAssay (NCATS).

Values joined by “and” are separate entries in the source; they are usually repeats but may differ in a detail not shown here. Equal entries are not always repeated. Records with an inconclusive call do not appear. A structure can be active in one record and inactive in another. Active and inactive are the calls of the source. Calls come from the whole dose curve; as a rule, active = well fitted curve in the direction sought with a large enough effect; inconclusive = small, poorly fitted or top-dose-only effect, or another doubt; inactive = no such curve, though single readings can be large; an effect the other way counts as inactive or inconclusive.

The nature of experiment [1]: Viability qHTS for spleen associated tyrosine kinase inhibitor (SYKi) naive MV4-11 cells (AID 1963823). Note: nearly all actives have a fitted effect of over 40% in size. In outline:
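Seeding of 500 SYKi-naive MV4-11 cells per well onto pre-dispensed compounds preceded a 72 hr incubation at 37 C. Luminescent CellTiter-Glo signal, read after 10 min at room temperature, reflected viable cells.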

A short description of experiment [2]: Viability qHTS for spleen associated tyrosine kinase inhibitor (SYKi) drug resistant MV4-11 cells (AID 1963824). Note: nearly all actives have a fitted effect of over 35% in size. The essentials: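 CellTiter-Glo luminescence, read 10 min after reagent addition, reports viability after a 72 hr compound exposure. Cells are an MV4-11 line made resistant to SYK inhibition, seeded at 500 per well onto compound-containing plates.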

Experiment [3] in a line: Quantitative highthroughput screen to assess conditional lethalithy of NOMO1 cells grown in RPMI1640 with untreated serum (RPMI+s) (AID 1963876).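 For Viability: 100% = DMSO wells and 0% = empty wells without cells.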 Note: nearly all actives have a fitted effect of over 35% in size. In outline: (§1)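 Each medium arm—HPLM with 10% dialyzed FBS, or RPMI1640 with 5 mM glucose and 10% untreated or dialyzed FBS—was screened against an 11-point, 3-fold compound titration for 48 h at 37 °C, with CellTiter-Glo luminescence as endpoint.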

Experiment [4] in a line: Quantitative highthroughput screen to assess conditional lethalithy of P12 Ichikawa cells grown in Human Plasma-Like Medium with dialyzed fetal bovine serum (HPLM+ds) (AID 1963879). For Viability: series mostly up to about 46 µM. Note: nearly all actives have a fitted effect of over 35% in size. Conditions: Potency: viability. The essentials:
as §1

A short description of experiment [5]: Quantitative highthroughput screen to assess conditional lethalithy of P12 Ichikawa cells grown in RPMI1640 with dialyzed fetal bovine serum (RPMI+ds) (AID 1963880).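 For Viability: 100% = DMSO wells and 0% = empty wells on each plate.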 Note: nearly all actives have a fitted effect of over 35% in size. The note with it: Potency: P12-Ichikawa viability. The essentials: as §1
Experiment [6] in a line: Quantitative highthroughput screen to assess conditional lethalithy of P12 Ichikawa cells grown in RPMI1640 with untreated serum (RPMI+s) (AID 1963881).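 For Viability: series mostly up to about 46 µM; 100% = DMSO wells and 0% = empty wells without cells.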 Note: nearly all actives have a fitted effect of over 35% in size. Conditions: Potency: viability. The essentials:
as §1

Experiment [7] in a line: Quantitative highthroughput screen to assess conditional lethalithy of SEM cells grown in Human Plasma-Like Medium with dialyzed fetal bovine serum (HPLM+ds) (AID 1963882). For Viability: series mostly up to about 46 µM. Note: nearly all actives have a fitted effect of over 35% in size. In outline:
as §1

Experiment [8] can be described thus: Quantitative highthroughput screen to assess conditional lethalithy of SEM cells grown in RPMI1640 with unreated serum (RPMI+s) (AID 1963883).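 For Viability: 100% = DMSO wells and 0% = empty wells without cells.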 Note: nearly all actives have a fitted effect of over 35% in size. The essentials:
as §1

Experiment [9] can be described thus: Quantitative highthroughput screen to assess conditional lethalithy of SEM cells grown in RPMI1640 with dialyzed fetal bovine serum (RPMI+ds) (AID 1963884).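 For Viability: series mostly up to about 46 µM; 100% = DMSO control wells and 0% = empty wells without cells.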 Note: nearly all actives have a fitted effect of over 35% in size. The essentials:
as §1

Experiment [10] is described as follows: Cellular viability qHTS for adrenocortical cancer (ACC) cell line NCI-H295R (AID 1963990). Note: nearly all actives have a fitted effect of over 60% in size. In outline:
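Adrenocortical carcinoma cells, suspended at 300 000 cells/mL in serum-free DMEM plus ITS, rested overnight before pin transfer of compound. After two days' incubation, ATP-dependent luminescence was recorded and curve-fitted.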

Experiment [11] in a line: Quantitative highthroughput screen to assess conditional lethalithy of NOMO1 cells grown in Human Plasma-Like Medium with dialyzed fetal bovine serum (HPLM+ds) (AID 1963878).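 For Viability: 100% = DMSO wells and 0% = empty wells on each plate.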 Note: nearly all actives have a fitted effect of over 35% in size. The essentials: as §1
A short description of experiment [12]: Cellular viability qHTS for adrenocortical cancer (ACC) cell line SW-13 (AID 1963989).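 For activity (max response): cells grown in serum-free medium with ITS supplement; % is set by controls: 0 for no effect and ±100 for the full control effect.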 Note: nearly all actives have a fitted effect of over 65% in size. Conditions: SW-13 ACC cells viability, CellTiter-Glo, 48 h; activity (max response): stronger effect = lower value. In outline:
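IC50 and maximal-response values come from four-parameter logistic fits of titration data. SW-13 cells in serum-free medium received compounds (up to 46 uM final) for 48 h before CellTiter-Glo luminescence.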
Potency is the fitted concentration of half-maximal effect.

`CC[C@H](C)n1cc(C)c2c(C(=O)NCc3c(C)cc(C)[nH]c3=O)cc(-c3ccc(N4CCNCC4)nc3)cc21`: the Potency was 7.42 µM (active) in [1], 10.5 µM (active) in experiment [2] and 28.2 µM (active) in experiment [10]. Also, the Potency result in experiment [3], in experiment [4], in experiment [5], in experiment [6], in experiment [7] and in experiment [8] was “inactive” throughout. In addition, the Potency entry in experiment [9] was “inactive”.
Turning to `O=C(O)Cn1nnc(-c2cc(N3CCC(Oc4cc(F)ccc4Br)CC3)no2)n1`, the Potency result in [1], in experiment [8], in experiment [9] and in [10] was “inactive” throughout. Further, the Potency was 0.103 µM (active) in [2]; 1.05 µM (active) in experiment [3]; 9.35 µM (active) in experiment [4]; 11.8 µM (active) in experiment [5]; 9.35 µM (active) in experiment [6].
Regarding `CC[C@H](C)C(=O)O[C@H]1C[C@@H](C)C=C2C=C[C@H](C)[C@H](CC[C@@H]3C[C@@H](O)CC(=O)O3)[C@H]21`, the Potency in experiment [1] is 8.33 µM (active); in experiment [2], 2.66 µM (active) and 3.17 µM (active) and 4.68 µM (active); in experiment [11], 14.8 µM (active); in experiment [10], “inactive and 17.8 µM (active)”. In addition, the Potency entry in experiment [3], in experiment [7] and in [9] was “inactive” throughout.
As for `O=S(=O)(O)CCSSCCS(=O)(=O)O`, the Potency entry in experiment [1], in [2], in experiment [3], in [11], in [4] and in experiment [5] was “inactive” throughout. The Potency result in experiment [8], in experiment [9] and in experiment [10] was “inactive” throughout.
Turning to `COc1cc2c(cc1OC)[C@@H]1C(=O)c3ccc4c(c3O[C@@H]1CO2)C=CC(C)(C)O4`, the Potency in experiment [1] is 103 nM (active) and 93.4 nM (active); in experiment [2], 146 nM (active) and 166 nM (active); in experiment [3], 23.5 µM (active); in [11], 20.9 µM (active); in experiment [4], 18.7 µM (active); in experiment [5], 18.7 µM (active). The Potency was 6.62 µM (active) in [6]; 2.64 µM (active) in experiment [8]; 16.6 µM (active) in experiment [9]; 0.178 µM (active) in [12]; 20 µM (active) in experiment [10].
In the case of `Nc1ccn([C@@H]2O[C@H](CO)[C@@H](O)[C@H]2O)c(=O)n1`, the Potency entry in experiment [1], in experiment [2], in experiment [6], in [9] and in experiment [10] was “inactive” each time. Also, the Potency in [3] is 0.0743 µM (active); in [11] it was 0.0166 µM (active). In experiment [12], the activity (max response) is 10.2% (inactive).
`Cc1ccc(C(=O)N(CCCN)[C@@H](c2nc3cc(Cl)ccc3c(=O)n2Cc2ccccc2)C(C)C)cc1`: the Potency was 0.0042 µM (active) in experiment [1]; 0.0037 µM (active) in experiment [2]; 0.0013 µM (active) in [3]; 0.0013 µM (active) in experiment [4]; 0.0021 µM (active) in experiment [5]; 0.0013 µM (active) in experiment [6]. Besides, the Potency is 0.0012 µM (active) in experiment [7]; 0.0012 µM (active) in experiment [8]; 0.0013 µM (active) in experiment [9]; 0.01 µM (active) in experiment [12]; 0.0794 µM (active) in [10].
Regarding `Cc1cc(Cl)ccc1OCCCC(=O)NO`, the Potency is 14.8 µM (active) in experiment [1]; 13.2 µM (active) in [2]; 14.8 µM (active) in experiment [3]; 8.33 µM (active) in experiment [4]; 1.48 µM (active) in experiment [5]; 5.9 µM (active) in experiment [6]. In addition, the Potency in experiment [7] was 9.35 µM (active); in experiment [9] it was 9.35 µM (active); in [10] it was 1.26 µM (active).
For the compound `NC(N)=NC(=O)c1nc(Cl)c(N)nc1N`, the Potency in experiment [1] was 5.39 µM (active) and 841 nM (active); in [2], 12.1 µM (active) and 668 nM (active); in experiment [3] it was 0.935 µM (active); in [4] it was 4.69 µM (active); in [5] it was 13.2 µM (active); in experiment [6] it was 4.69 µM (active). Besides, the Potency result in experiment [7] and in [8] was “inactive” in each case. In experiment [12], the activity (max response) was -8.19% (inactive) and -7.03% (inactive).
Regarding `O=C(O)c1ccc(-c2c[nH]c3ncc(-c4ccccc4)cc23)cc1C1CCCC1`, the Potency in experiment [1] is 1.18 µM (active); in experiment [2], 651 nM (active) and 2.35 µM (active); in experiment [5] it was 6.62 µM (active). Moreover, the Potency result in [3], in experiment [11] and in experiment [10] was “inactive” throughout.
As for `COc1cc([C@@H]2c3cc4c(cc3[C@H](O)[C@H]3COC(=O)[C@H]23)OCO4)cc(OC)c1OC`, the Potency in experiment [1] was 26.6 nM (active) and 26.3 nM (active); in [2], 37.6 nM (active) and 37.2 nM (active); in experiment [3], 0.0042 µM (active); in experiment [4], 0.0019 µM (active); in experiment [5], 0.0021 µM (active); in [6] it was 0.0021 µM (active). Further, the Potency in experiment [7] was 0.0026 µM (active); in [8], 0.0019 µM (active); in experiment [9] it was 0.0026 µM (active); in [12] it was 9.2 nM (active) and 44.7 nM (active).
As to `FC(F)(F)c1ccc(Nc2nc3ccc(Oc4ccnc(-c5ncc(C(F)(F)F)[nH]5)c4)cc3[nH]2)cc1`, the Potency in [1] is 1.64 µM (active); in experiment [2], 4.17 µM (active); in experiment [7] it was 18.7 µM (active); in [8], 18.7 µM (active); in experiment [9], 16.6 µM (active); in experiment [12], 22.4 µM (active). Moreover, the Potency in [10] was 11.2 µM (active). Further, the Potency result in [3] and in experiment [11] was “inactive” throughout.
Regarding `Clc1ccc(C(Cn2ccnc2)OCc2ccsc2Cl)c(Cl)c1` (stereo unspecified), the Potency in experiment [1] was 8.33 µM (active); in experiment [2], 9.34 µM (active); in experiment [12], 18.4 µM (active); in [10] it was 31.6 µM (active). Moreover, the Potency result in [3] and in experiment [11] was “inactive” each time.
Take `Cc1nc2cnc3ccc(C#Cc4cccnc4)cc3c2n1-c1ccc(C(C)(C)C#N)cc1`: the Potency in [1] was 8.2 µM (active) and 235 nM (active); in [2], 8.2 µM (active) and 332 nM (active); in experiment [3], 1.32 µM (active); in experiment [11], 0.209 µM (active); in [8], 0.132 µM (active); in experiment [9] it was 0.209 µM (active). Further, the Potency in [10] was 0.891 µM (active).
In the case of `CCc1cc(-c2n[nH]c(C)c2-c2ccc3c(c2)OCCO3)c(O)cc1O`, the Potency in [1] was 2.35 µM (active); in [2] it was 4.17 µM (active); in experiment [3] it was 9.35 µM (active); in [11], 11.8 µM (active); in experiment [12] it was 14.1 µM (active).
